Hits are enriched below; roughly 19% of the tested compounds scored in any of these assays.
DT40 TDP1 no CPT – qHTS for Inhibitors of human tyrosyl-DNA phosphodiesterase 1 (TDP1): qHTS in cells in absence of CPT | actives 15% (n = 420,000) | DT40 Tdp1-/- hTDP1 cells, no CPT, ATP luminescence, 48 h | Potency, µM (series often up to 46.2 µM), usual class: inhibitors; also: nearly all actives have a fitted effect of over 55% in size
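A cellular qHTS used chicken DT40 cells lacking endogenous Tdp1 but carrying stably transfected human TDP1. Compounds were applied without camptothecin, and cell growth kinetics were judged by ATP-dependent luminescence after ≥48 hr.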
HT1080 IDH1KD tx – toxicity to HT-1080 IDH1 knockdown cells (counter line); HT-1080 IDH1 knockdown viability, ATP luminescence, 48 h; Potency, µM (top dose mostly 46.1 µM), actives largely listed as cytotoxic; actives 2% (n = 360,000)
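After a 2 h attachment period, IDH1KD HT-1080 cells took pin-transferred compound for 48 h at 37 °C; ATP-based luminescence after 10 min room-temperature reagent incubation reported viability.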
HT1080NT lethal – kills 2HG-producing HT-1080-NT fibrosarcoma cells; actives 1.6% (n = 360,000); Potency, µM (highest dose often 46.1 µM), most hits filed as cytotoxic; HT-1080-NT fibrosarcoma viability, CellTiter-Glo ATP luminescence, 48 h;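 also: NT is the 2HG producing partner of a matched IDH1 knockdown line; nearly all actives have a fitted effect of over 55% in size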
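A 48-hour cytotoxicity screen used HT-1080-NT cells plated 2 hours before compound delivery. ATP-based CellTiter-Glo luminescence measured viability, normalized to DMSO and no-cell controls.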
TDP1 cell CPT – growth inhibition of DT40 Tdp1-/-;hTDP1 cells with camptothecin (screen for TDP1 inhibitors) | chicken DT40 Tdp1-/-;hTDP1 cells + 20 nM CPT, ATP luminescence, 48 h | Potency, µM (highest dose often 46.2 µM), actives largely listed as inhibitors | actives 12% (n = 420,000); also: nearly all actives have a fitted effect of over 55% in size
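Chicken DT40 Tdp1-/- cells complemented with human TDP1, 400 cells/well, exposed to compounds plus 20 nM camptothecin for at least 48 h at 37 C; viability read as ATP content by CellTiter-Glo luminescence.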
ELG1 DNA repair – inhibitors of ELG1-dependent DNA repair in HEK293T cells; actives 2.3% (n = 330,000); Potency, µM (doses to about 46.1 µM), hits mostly inhibitors; AID 504467; HEK293T ELG1-luciferase reporter, luminescence, 16 h; DNA damage induced by 5-fluorouridine; also: nearly all actives have a fitted effect of over 55% in size
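In this reporter screen, reduction of luminescence relative to DMSO vehicle indicated activity. Compounds and 5-fluorouridine were added together to 2,000 cells per well, incubated for 16 hr at 37 °C, then developed with ONE-Glo.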
IL1B secr inh – inhibitors of inflammasome signaling (IL-1 beta secretion); THP-1 LPS/ATP IL-1B secretion, AlphaLISA, 16 h; stronger effect = lower value; activity change, % at 57.5 µM; actives 4.7% (n = 360,000); AID 743279; in the data active = activity change below about -50%; inconclusive = mostly about -30% to -49%
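THP-1 cells pretreated 1 hr with compounds (up to 57.5 uM final), then stimulated with LPS (250 ng/mL final) plus ATP (1.25 mM final); secreted IL-1B measured by AlphaLISA after 16 hr, decreased signal indicating inhibition.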
Numbers stand for hits; . = inactive; ? = inconclusive; / = not tested or not shown; [ ] = remark or other dose. Unless noted, calls follow the shape of the dose curve; as a rule, active = well fitted curve in the direction sought with a large enough effect; inconclusive = small, poorly fitted or top-dose-only effect, or another doubt; inactive = no such curve, though single readings can be large; an effect the other way counts as inactive or inconclusive.

SMILES | DT40 TDP1 no CPT | HT1080 IDH1KD tx | HT1080NT lethal | TDP1 cell CPT | ELG1 DNA repair | IL1B secr inh
COc1ccc(OC)c(NC(=O)Cn2c(=O)c3cccn3c3ccccc32)c1 | 12µM | / | / | ? | / | /
Cc1ccc(NC2=NC3(CCCCC3)N=C(N)N2)c(C)c1 | ? | 11µM | ? | 23µM | . | ?
Cc1c2cnn(-c3ccccc3)c(=O)c2c(C)n1C(C)C(=O)Nc1ccccc1C(F)(F)F (stereo unspecified) | . | / | / | ? | / | /
COc1ccc(NC(=O)CSc2nnc(-c3cccs3)o2)cc1 | . | / | / | . | / | /
NC(=O)COC(=O)c1ccc2noc(-c3ccccc3)c2c1 | . | . | . | . | ? | .
CCOC(=O)c1ccc(NC(=O)Cn2ncc3c(C)n(Cc4ccccc4F)c(C)c3c2=O)cc1 | . | / | / | . | / | /
CN(Cc1ccco1)c1ncnc2ccc(-c3ccc4c(c3)OCO4)cc12 | 16µM | / | / | 18µM | ? | /
CC1(C)CC(N2CCOCC2)=CC(=S)N1 | . | . | ? | . | / | .
CC1CCCC(C)N1CC(O)COCc1ccccc1 (stereo unspecified) | . | . | . | . | . | .
COc1ccc(C(=O)c2sc3nc(-c4ccc(C)cc4)cc(C(F)(F)F)c3c2N)cc1 | . | / | / | . | / | /
Cc1nnc(SCC(=O)Nc2cc(C(C)(C)C)nn2-c2ccccc2)s1 | . | . | . | . | . | .
O=C1COc2ccc(-c3csc(NCCc4ccccc4)n3)cc2N1 | 3.66µM | . | . | 16.4µM | ? | -76.4
O=C1CC(c2c(Cl)cccc2Cl)c2c(ccc3ccccc23)N1 (stereo unspecified) | 26µM | / | / | ? | / | /
O=C1CNC(=S)N1C(CO)c1ccccc1 (stereo unspecified) | . | . | . | . | . | .
COc1cc(OC)c(NC(=O)Cn2c(=O)nc(-c3ccccc3)c3ccccc32)cc1Cl | . | / | / | . | / | /
O=c1c2ccccc2nc(/C=C/c2c[nH]c3ccccc23)n1CCO | 6.51µM | ? | ? | 4.61µM | ? | -92.3
COc1ccc(O)c(-c2cc(-c3ccccc3[N+](=O)[O-])[nH]n2)c1 | ? | . | . | . | ? | .
CN(Cc1ccco1)c1ncnc2ccc(-c3cccc(C#N)c3)cc12 | 23µM | / | / | 23µM | / | /
O=C(CCc1c[nH]c2ccccc12)N/N=C/c1ccc2c(c1)OCO2 | 23.1µM | . | . | . | . | .
Cc1cc(C(=O)NCC2CCC3(CCN(Cc4cc(F)ccc4F)CC3)O2)n(C)n1 (stereo unspecified) | ? | / | / | .[9.04 µM] | / | /
CC(=O)Nc1cc2c3c(c1)CCC(=O)N3CCC2 | . | . | . | . | . | .
O=C(c1ccc(S(=O)(=O)N2CCCCC2)cc1)N1CCCC(C(F)(F)F)C1 (stereo unspecified) | ? | . | . | . | . | .
CCN(CC(=O)NCc1cccs1)C(=O)c1ccc(-c2ccccc2F)o1 | 18µM | . | . | ? | . | .
COc1ccc(C2OC3C(CO)OC(n4cnc5c(=O)[nH]c(N)nc54)C3O2)cc1 (stereo unspecified) | . | / | / | . | / | /
CCOc1ccc(NC(=O)C(C)Oc2ccc(C#N)cc2)cc1S(=O)(=O)N1CCCC1 (stereo unspecified) | . | . | . | . | ? | .
SMILES | DT40 TDP1 no CPT | HT1080 IDH1KD tx | HT1080NT lethal | TDP1 cell CPT | ELG1 DNA repair | IL1B secr inh
CN(C)c1ccc(/C=C(\C#N)c2ccccc2)cc1 | 2.6µM | 10µM | 12µM | 2.6µM | ? | .
Oc1ccc(Oc2ccc(Oc3ccc(O)cc3)cc2)cc1 | 4.11µM | . | . | 5.8µM | . | .
C[C@H](CO)N1C[C@H](C)[C@@H](CN(C)C(=O)Nc2ccc(F)cc2)Oc2cc(Br)ccc2S1(=O)=O | ? | . | . | ? | / | .
Cc1ccccc1N1C(=O)C(Oc2ccc(Cl)cc2)C1CNCCCOC(C)C (stereo unspecified) | 26µM | 16µM | 16µM | ? | . | -91
O=C(Nc1ccc2ccccc2c1)N1CCCN(CCOc2ccccc2)CC1 | 4.1µM | . | . | 4.6µM | ? | .
Cc1ccc(OCC(=O)Nc2cccc(OCc3cc(=O)n4cccc(C)c4n3)c2)cc1C | 18µM | / | / | 15µM | / | /
CC(C)CNC(=O)C(=O)Nc1c2c(nn1-c1ccc(Cl)cc1)CSC2 | . | / | / | ? | / | /
O=C(Cc1ccccc1)CC(CC(=O)c1ccccc1)c1ccccc1 (stereo unspecified) | 23µM | . | . | 16µM | / | .
CCOc1ccc(CN2CCN(Cc3[nH]c4ccccc4c3C)CC2CCO)cc1 (stereo unspecified) | ? | . | . | ? | ? | -74
Cc1ccc(OCC2Cn3c(nc4c3c(=O)[nH]c(=O)n4C)O2)cc1C (stereo unspecified) | 10µM | . | . | ? | ? | .
Cc1cc(C)nc(-n2nc(C)cc2NC(=O)c2cccc(S(=O)(=O)N(C)C)c2)n1 | . | . | . | . | . | .
CN(CCc1ccccc1)C(=O)c1ccc(NC(=O)Cc2ccc(NC(=O)C3CCN(C(=O)C4CCCC4)CC3)cc2)cc1 | 23.1µM | ? | . | 16.4µM | / | ?
COC(=O)c1sccc1S(=O)(=O)N(CC(=O)NCc1ccc(C)cc1)c1ccc(C)cc1 | ? | / | / | 23.1µM | / | /
CCOc1ccc(-c2nnc(NC(=O)c3ccc(OCC(C)C)c(OC)c3)o2)cc1 | 6.51µM | . | . | 5.8µM | . | .
CC1(C)CC2(CC(c3ccccc3)Oc3cc(O)ccc32)NC(=O)N1 (stereo unspecified) | / | / | / | / | . | /
COc1ccc2c(c1)c1ncn(CCN3CCCC3)c(=O)c1n2C | . | . | . | . | . | .
Cc1cc2c(c(C)c1Br)C(c1ccc3c(c1)OCO3)CC(=O)O2 (stereo unspecified) | . | . | . | . | . | .
Cc1noc(C)c1S(=O)(=O)NC(=O)C1(C)CCN1C(=O)Cc1ccc(Cl)cc1Cl (stereo unspecified) | . | . | . | . | / | .
O=C(NCC(F)(F)F)c1ccc(S(=O)(=O)N2CCN(C(=O)C3CCCO3)CC2)cc1 (stereo unspecified) | . | . | . | . | . | .
COC(=O)c1cc(OC)c(OC)cc1NC(=O)c1ccc(C)o1 | 18µM | . | . | 15µM | 23µM | .
Cc1cccc(-c2cc(C(=O)NCCCn3ccnc3)c3ccccc3n2)c1 | / | / | / | / | . | /
